Assay [1] can be described thus: Nuclear factor erythroid 2-related factor 2/antioxidant responsive element (Nrf2/ARE) small molecule agonists: qHTS cell viability counter screen in human keratinocytes (AID 1919968; active = well fitted curve in the direction sought with a large enough effect in the repeat runs; an effect the other way counts as inactive or inconclusive; note: nearly all actives have a fitted effect of over 55% in size; note: potency is the fitted concentration of half-maximal effect). The method in brief: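 CellTiter-Fluor fluorescence, read 1 h after reagent, gave viability in the same wells as the ARE-luciferase assay. KeratinoSens cells (1,500/well) had 23 h compound exposure at 37 C/5% CO2 following 5 h plating.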

Assay [2] is described as follows: Nuclear factor erythroid 2-related factor 2/antioxidant responsive element (Nrf2/ARE) small molecule agonists: luciferase reporter gene qHTS assay in human keratinocytes (AID 1919969). Note: nearly all actives have a fitted effect of over 35% in size. Note: potency is the fitted concentration of half-maximal effect.
The target of assay [3] is Gonadotropin-releasing hormone receptor (Homo sapiens) (UniProt P30968). As to the kind of experiment: Human gonadotropin-releasing hormone receptor (GnRHR) small molecule agonists, calcium flux assay in GnRHR-HEK293 cells (AID 1920063). Note: nearly all actives have a fitted effect of over 35% in size. In outline:
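Agonist mode: compounds at 15 concentrations, in triplicate, went onto calcium dye-loaded GnRHR-HEK293 cells. Intracellular calcium was then followed as 480/540 nm fluorescence at 1 s intervals over 3 min.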

Assay [4] deals with KiSS-1 receptor (Homo sapiens) (UniProt Q969F8). As to the kind of experiment: Human kisspeptin (KISS1R) small molecule agonists, calcium flux assay in KISS1R-HEK293 cells (AID 1920064; active = well fitted curve in the direction sought with a large enough effect in the repeat runs; an effect the other way counts as inactive or inconclusive). The method in brief:
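Agonist mode: intracellular calcium rise tracked at 1 s intervals over 3 min (480/540 nm) immediately after compound addition to dye-loaded KISS1R-HEK293 stable cells. Each compound tested at 15 concentrations in triplicate.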

A short description of assay [5]: G protein-coupled receptor (GPCR) small molecule agonists, calcium flux assay: HEK293 wild type cell line counter screen (AID 1920065). The method in brief: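 Calcium flux counter screen: compound added in agonist mode at 15 concentrations in triplicate to dye-loaded parental HEK293 cells. Fluorescence (480/540) read kinetically for 3 min; ATP served as positive control.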

Assay [6] can be described thus: p53 small molecule agonists, cell-based qHTS assay with human liver microsomes: qHTS cell viability counter screen (AID 1963579). Note: nearly all actives have a fitted effect of over 45% in size. Note: potency is the fitted concentration of half-maximal effect. In outline: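 HLM-supplemented (0.5 mg/mL final) and NADPH-supplemented (0.5 mg/mL final) p53RE-bla cultures, 4,000 cells per well, were dosed with compounds in DMSO for 16 h at 37 C; luminescent ATP detection (CellTiter-Glo, 30 min, room temperature) quantified surviving cells.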

Assay [7] can be described thus: p53 small molecule agonists, cell-based qHTS assay with rat liver microsomes: qHTS cell viability counter screen (AID 1963580). Note: nearly all actives have a fitted effect of over 45% in size. Note: potency is the fitted concentration of half-maximal effect. In outline: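 Luminescent ATP readout (CellTiter-Glo, 30 min at room temperature) reports viability of p53RE-bla HCT-116 cells after 16 h at 37 C with test compounds under metabolic activation by rat liver microsomes and NADPH at 0.5 mg/mL final each.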

A short description of assay [8]: p53 small molecule agonists, cell-based qHTS assay: qHTS cell viability counter screen (AID 1963581). Note: nearly all actives have a fitted effect of over 45% in size. Note: potency is the fitted concentration of half-maximal effect. The method in brief: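 Counter screen read by CellTiter-Glo luminescence (ATP content, 30 min at room temperature), run in the same wells as the beta-lactamase reporter read. HCT-116 p53RE-bla cells saw compounds for 16 h at 37 C.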
Assay [9] addresses 5-hydroxytryptamine receptor 2A (Homo sapiens) (UniProt P28223). As to the kind of experiment: 5-hydroxytryptamine receptor 2A (HTR2A) small molecule antagonists, cell-based qHTS assay (AID 1963586). Note: nearly all actives have a fitted effect of over 45% in size. The method in brief: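 CHO cells stably expressing human HTR2A were plated for 18 h at 37 C, then loaded with calcium dye for 1 h. Compounds were preincubated 5 min at room temperature before DOI (4 nM solution) was added. Kinetic fluorescence was read for 3 min.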

Assay [10] has the same target. As to the kind of experiment: 5-hydroxytryptamine receptor 2A (HTR2A) small molecule agonists, cell-based qHTS assay (AID 1963587). Note: nearly all actives have a fitted effect of over 30% in size. Note: potency is the fitted concentration of half-maximal effect. The method in brief: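 HTR2A-CHO cells, plated 18 h at 37 C/5% CO2, dye-loaded 1 h at 37 C; compounds in DMSO added by pin tool (agonist mode). Intracellular calcium flux read as kinetic fluorescence on FDSS over 2 min at 1 s intervals.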

Assay [11] concerns the target Muscarinic acetylcholine receptor M1 (Homo sapiens) (UniProt P11229). As to the kind of experiment: Cholinergic receptor muscarinic 1 (CHRM1) small molecule antagonists, cell-based qHTS assay (AID 1963588). Note: nearly all actives have a fitted effect of over 40% in size. Note: potency is the fitted concentration of half-maximal effect. The method in brief: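 Compounds were tested at 15 concentrations in three independent runs. Dye-loaded CHRM1-CHO cells were exposed 5 min at room temperature before stimulation by acetylcholine added at 50nM. Intracellular calcium was read kinetically on FDSS for 3 min.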

Assay [12] shares this target. As to the kind of experiment: Cholinergic receptor muscarinic 1 (CHRM1) small molecule agonists, cell-based qHTS assay (AID 1963589). Note: nearly all actives have a fitted effect of over 35% in size. The method in brief:
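Agonist-mode calcium-flux screen: compounds at 15 concentrations, three independent runs, were pin-transferred onto dye-loaded human CHRM1-CHO cells. Fluorescence was then recorded kinetically every second over minutes.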

Assay [13] in a line: cAMP Responsive Elements (CRE) small molecule agonists, cell-based qHTS assay (AID 1963590). In outline:
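Agonist mode: compound added to CRE-bla HEK 293T cells (2,000/well, 18 h after plating) for 3 h at 37 C/5% CO2. Reporter activity detected via FRET beta-lactamase substrate, 2 h room-temperature loading.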

Assay [14] in a line: cAMP Responsive Elements (CRE) small molecule antagonists, cell-based qHTS assay (AID 1963591; active = well fitted inhibition curve with a large enough effect in the signal ratio in the repeat runs, not every such curve was filed as active; the % refers to the signal ratio). The method in brief: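 Antagonist mode: compounds are added alongside the adenylyl cyclase activator NKH477 (0.25 uM final) to CRE-bla HEK293T cells for 3 h. LiveBLAzer FRET substrate, 2 h at room temperature, reports bla expression.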
For assay [15], the target named is Beta-2 adrenergic receptor (Homo sapiens) (UniProt P07550). As to the kind of experiment: Adrenergic beta2 receptor (ADRB2) small molecule antagonists, cell-based qHTS assay (AID 1963592). Note: series mostly up to about 92 µM; nearly all actives have a fitted effect of over 50% in size. In outline: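 Assay format: CHO-ADRB2 cells, 18-20hr seeding at 37C/5% CO2, then compound plus 1nM isoproterenol agonist mix for 0.5hr RT. Homogeneous time-resolved fluorescence cAMP detection after 1hr, expressed as 665/615 nm ratio.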
Sequence of Beta-2 adrenergic receptor (Homo sapiens) (P07550 whole entry, looked up): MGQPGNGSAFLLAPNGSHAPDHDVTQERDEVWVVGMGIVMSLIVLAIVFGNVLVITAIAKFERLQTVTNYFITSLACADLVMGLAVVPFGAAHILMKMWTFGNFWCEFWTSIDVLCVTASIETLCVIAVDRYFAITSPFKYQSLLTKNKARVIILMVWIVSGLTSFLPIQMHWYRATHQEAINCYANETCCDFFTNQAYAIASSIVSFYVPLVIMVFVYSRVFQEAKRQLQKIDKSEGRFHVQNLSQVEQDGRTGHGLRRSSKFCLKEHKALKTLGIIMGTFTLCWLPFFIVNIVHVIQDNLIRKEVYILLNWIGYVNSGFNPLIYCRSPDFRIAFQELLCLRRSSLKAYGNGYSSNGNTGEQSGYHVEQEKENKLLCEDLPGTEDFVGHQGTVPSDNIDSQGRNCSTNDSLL

For assay [16] the target is unchanged. As to the kind of experiment: Adrenergic beta2 receptor (ADRB2) small molecule agonists, cell-based qHTS assay (AID 1963593). Note: potency is the fitted concentration of half-maximal effect. The method in brief:
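CHO cells stably over-expressing ADRB2 were plated overnight at 37C, then dosed with compounds plus a stimulation mix containing 100uM IBMX and 25uM Ro-20-1724 for 0.5hr at room temperature. cAMP was measured by HTRF competition, 1hr.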

The target in assay [17] is D(2) dopamine receptor (Homo sapiens) (UniProt P14416). As to the kind of experiment: Dopamine D2 receptor (DRD2) small molecule agonists, cell-based qHTS assay (AID 1963594). Note: nearly all actives have a fitted effect of over 35% in size. In outline:
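HEK293 cells stably expressing DRD2 were cultured 24 h at 37 C, then given Ro20-1724 (0.1 mM final) and compounds for 10 min at room temperature. NKH477 (200nM) was then added for 30 min. cAMP was read by HTRF.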

Assay [18] shares this target. As to the kind of experiment: Dopamine D2 receptor (DRD2) small molecule antagonists, cell-based qHTS assay (AID 1963595; active = well fitted inhibition curve with a large enough effect in the signal ratio in the repeat runs, with a control signal flat; the % refers to the signal ratio). In outline: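 Readout: HTRF cAMP, cAMP-d2 competing with cellular cAMP for anti-cAMP cryptate, read after 1 h. Cells: DRD2-HEK293. Conditions: 0.1 mM Ro20-1724, 12 nM quinpirole, 200 nM NKH477, 30 min RT.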

Values joined by “and” are separate entries in the source; they are usually repeats but may differ in a detail not shown here. Equal values may be shown once. Records with an inconclusive call do not appear. Some structures have more than one record in an assay (separate samples or runs), and their calls can disagree. Active and inactive are the calls of the source. Unless noted, calls come from the whole dose curve.

Sequence of KiSS-1 receptor (Homo sapiens) (Q969F8 whole entry, looked up): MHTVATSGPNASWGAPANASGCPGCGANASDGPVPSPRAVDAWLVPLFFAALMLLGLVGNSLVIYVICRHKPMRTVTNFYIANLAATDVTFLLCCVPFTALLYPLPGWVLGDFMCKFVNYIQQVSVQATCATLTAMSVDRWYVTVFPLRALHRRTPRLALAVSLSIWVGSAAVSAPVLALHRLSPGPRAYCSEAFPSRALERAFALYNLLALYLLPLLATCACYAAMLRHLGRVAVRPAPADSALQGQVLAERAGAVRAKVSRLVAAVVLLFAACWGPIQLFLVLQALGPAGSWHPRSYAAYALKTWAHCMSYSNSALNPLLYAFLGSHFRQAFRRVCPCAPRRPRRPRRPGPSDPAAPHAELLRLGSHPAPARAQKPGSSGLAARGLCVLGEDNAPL
Sequence of D(2) dopamine receptor (Homo sapiens) (P14416 whole entry, looked up): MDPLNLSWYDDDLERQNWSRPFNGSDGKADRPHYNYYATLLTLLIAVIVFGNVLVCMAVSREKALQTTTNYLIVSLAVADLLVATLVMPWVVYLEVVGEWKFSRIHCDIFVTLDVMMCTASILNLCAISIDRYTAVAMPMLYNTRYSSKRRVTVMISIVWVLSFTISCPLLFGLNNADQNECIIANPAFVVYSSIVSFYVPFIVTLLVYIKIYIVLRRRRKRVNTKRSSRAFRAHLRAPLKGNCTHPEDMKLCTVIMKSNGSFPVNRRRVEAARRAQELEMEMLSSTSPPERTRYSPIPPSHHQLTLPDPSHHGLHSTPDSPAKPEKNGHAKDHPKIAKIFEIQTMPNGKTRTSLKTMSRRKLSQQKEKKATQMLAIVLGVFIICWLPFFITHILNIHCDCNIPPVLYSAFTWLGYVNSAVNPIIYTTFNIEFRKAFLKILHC
Sequence of Gonadotropin-releasing hormone receptor (Homo sapiens) (P30968 whole entry, looked up): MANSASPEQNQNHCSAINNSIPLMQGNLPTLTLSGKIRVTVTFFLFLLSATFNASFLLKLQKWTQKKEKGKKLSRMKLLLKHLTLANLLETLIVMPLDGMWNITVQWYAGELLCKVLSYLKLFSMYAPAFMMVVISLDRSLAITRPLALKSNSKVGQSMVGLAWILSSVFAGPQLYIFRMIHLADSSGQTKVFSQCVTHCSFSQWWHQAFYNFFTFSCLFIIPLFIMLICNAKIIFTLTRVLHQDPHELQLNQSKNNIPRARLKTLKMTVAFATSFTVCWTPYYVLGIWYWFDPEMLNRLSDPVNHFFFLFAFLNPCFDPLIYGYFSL
Sequence of Muscarinic acetylcholine receptor M1 (Homo sapiens) (P11229 whole entry, looked up): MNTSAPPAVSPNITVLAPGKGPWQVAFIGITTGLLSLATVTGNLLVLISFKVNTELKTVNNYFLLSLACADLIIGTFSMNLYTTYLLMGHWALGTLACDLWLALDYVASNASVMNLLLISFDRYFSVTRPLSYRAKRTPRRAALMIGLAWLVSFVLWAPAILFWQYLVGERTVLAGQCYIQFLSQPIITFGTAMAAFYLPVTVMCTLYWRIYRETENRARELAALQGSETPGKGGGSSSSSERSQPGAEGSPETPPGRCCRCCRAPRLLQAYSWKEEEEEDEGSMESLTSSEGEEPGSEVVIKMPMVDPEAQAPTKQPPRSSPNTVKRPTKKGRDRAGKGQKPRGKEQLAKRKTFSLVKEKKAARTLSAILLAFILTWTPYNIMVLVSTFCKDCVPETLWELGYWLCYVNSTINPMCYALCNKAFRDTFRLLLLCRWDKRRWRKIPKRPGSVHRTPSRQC
Sequence of 5-hydroxytryptamine receptor 2A (Homo sapiens) (P28223 whole entry, looked up): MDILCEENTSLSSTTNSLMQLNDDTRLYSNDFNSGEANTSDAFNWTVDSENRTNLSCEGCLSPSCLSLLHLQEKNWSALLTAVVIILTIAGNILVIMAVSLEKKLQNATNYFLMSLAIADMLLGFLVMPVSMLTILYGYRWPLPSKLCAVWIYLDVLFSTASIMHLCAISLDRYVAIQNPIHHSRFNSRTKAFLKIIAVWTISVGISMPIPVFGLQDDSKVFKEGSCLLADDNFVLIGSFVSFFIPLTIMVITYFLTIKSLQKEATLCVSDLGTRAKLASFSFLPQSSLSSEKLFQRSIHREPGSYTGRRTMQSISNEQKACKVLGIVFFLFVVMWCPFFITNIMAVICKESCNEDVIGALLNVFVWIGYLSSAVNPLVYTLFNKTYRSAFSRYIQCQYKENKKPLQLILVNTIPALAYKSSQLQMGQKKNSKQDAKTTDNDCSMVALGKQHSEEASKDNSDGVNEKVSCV

For the compound `O=S1(=O)OC(c2ccc(O)cc2)(c2ccc(O)cc2)c2ccccc21`, the Potency in assay [1] was 24.3 µM (active). For the same compound, the Potency entry in assay [2], in assay [3], in assay [4], in [5], in [6] and in assay [7] was “inactive” each time. The Potency result in assay [8], in [9], in assay [10], in [11], in assay [12] and in assay [13] was “inactive” throughout. In addition, the Potency result in [14], in [15], in assay [16], in [17] and in [18] was “inactive” each time.
Turning to `OCCNCCO`, the Potency entry in assay [1], in assay [2], in [3], in assay [4], in assay [5] and in assay [6] was “inactive” in each case. Moreover, the Potency result in assay [7], in [8], in assay [9], in [10], in assay [11] and in assay [12] was “inactive” throughout. Also, the Potency entry in [13], in assay [14], in assay [17] and in [18] was “inactive” in each case.
Turning to `O=Cc1ccccc1C=O`, the Potency in assay [1] is 61.1 µM (active) and inactive; in [2], 24.3 µM (active) and inactive; in [11], 42.1 µM (active) and inactive; in assay [16], 43.3 µM (active). Also, the Potency entry in [3], in [4], in [5], in [6], in [7] and in [8] was “inactive” each time. Further, the Potency result in assay [9], in assay [10], in assay [12], in [14], in assay [15] and in assay [17] was “inactive” each time. Besides, in [18], the Potency entry was “inactive”.
Take `O=C(Oc1ccccc1)c1ccccc1`: the Potency entry in [1], in assay [2], in assay [3], in assay [4], in assay [5] and in assay [6] was “inactive” each time. The Potency result in assay [7], in assay [8], in assay [9], in assay [11], in [12] and in assay [13] was “inactive” in each case. The Potency entry in [14], in [15], in [16], in assay [17] and in assay [18] was “inactive” each time. Further, the Potency in assay [10] was 55 µM (active) and inactive.
With `N[C@@H](Cc1c[nH]c2ccccc12)C(=O)O`, the Potency result in assay [1], in [2], in [3], in [4], in assay [5] and in [6] was “inactive” throughout. For the same compound, the Potency result in assay [7], in [8], in [9], in assay [11], in assay [12] and in [13] was “inactive” each time. For the same compound, the Potency result in assay [14], in assay [15], in assay [16], in assay [17] and in [18] was “inactive” throughout. The Potency in [10] was 34.7 µM (active) and inactive.
In the case of `CCCCC(CC)COP(=O)(O)OCC(CC)CCCC` (configuration not stated), the Potency in [1] is 54.6 µM (active) and 54.5 µM (active); in assay [6], 36.4 µM (active) and 20.4 µM (active); in assay [7], 28.9 µM (active); in assay [8], 20.5 µM (active) and 25.7 µM (active). In addition, the Potency result in assay [2], in [3], in assay [4], in assay [5], in [9] and in [10] was “inactive” throughout. In addition, the Potency result in [11], in assay [12], in [14], in assay [17] and in assay [18] was “inactive” in each case.

Values taken from PubChem BioAssay (Tox21).
